Test results taken from PubChem BioAssay (NCI).
This is part of a sample that, as a whole, favours compounds with a hit. Of some 79,000 tested, about 15% had one in any assay. Activity calls are given as the source filed them. Rule as the data show it: active = growth inhibition above about 70%; inactive = the rest.

Tests used:
[1] = NCI Yeast Anticancer Drug Screen. Data for the wt1 strain (AID 149);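 also: 0% = growth of vehicle-treated wt1 cultures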; settings: S. cerevisiae wt1 strain (SPY 50644) growth inhibition, active compounds read high
Method in brief: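 wt1 strain grown with compound or vehicle; inhibition taken from the growth difference.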

[2] = NCI Yeast Anticancer Drug Screen. Data for the rad50EPP+ strain (AID 151);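 also: 0% = growth of vehicle-treated control cultures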; settings: S. cerevisiae rad50 mutant strain, active compounds read high
Method in brief: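 Strain rad50EPP+; compound exposure; % growth inhibition vs vehicle.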

[3] = NCI Yeast Anticancer Drug Screen. Data for the rad50 strain (AID 155);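 also: 0% = growth of vehicle-only cultures of the same strain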; settings: S. cerevisiae rad50 strain growth inhibition, active compounds read high
Method in brief: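 DNA repair mutant yeast, compound exposure, growth read-out; inhibition is taken relative to vehicle.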

[4] = NCI Yeast Anticancer Drug Screen. Data for the mec2-1 strain (AID 157); settings: S. cerevisiae mec2-1 strain, active compounds read high
Method in brief: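 Cells of the genetically defined mec2-1 yeast strain are incubated with test compound. Inhibition of growth is calculated against vehicle-treated controls.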

[5] = NCI Yeast Anticancer Drug Screen. Data for the rad14 strain (AID 159);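 also: 0% = growth of vehicle-treated control cultures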; settings: S. cerevisiae rad14 strain growth inhibition, active compounds read high
Method in brief: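 DNA repair-defective yeast, compound-exposed; % growth inhibition derived by comparison with vehicle-treated controls.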

[6] = NCI Yeast Anticancer Drug Screen. Data for the sgs1 mgt1 strain (AID 161);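 also: 0% = growth of cultures given vehicle only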; settings: S. cerevisiae sgs1 mgt1 strain, active compounds read high
Method in brief: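 Genetically altered yeast, compound exposure, growth inhibition relative to vehicle.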

[7] = NCI Yeast Anticancer Drug Screen. Data for the cln2 rad14 strain (AID 165);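 also: 0% = growth equal to vehicle treated cultures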; settings: S. cerevisiae cln2 rad14 strain, active compounds read high
Method in brief: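 The screen exposed genetically defined yeast (cln2 rad14) to test compounds and scored growth inhibition relative to vehicle-treated controls.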

[8] = NCI Yeast Anticancer Drug Screen. Data for the bub3 strain (AID 167); settings: S. cerevisiae bub3 mutant strain, active compounds read high
Method in brief: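 In this screen, a yeast mutant lacking normal mitotic checkpoint function is challenged with compound. Relative growth versus vehicle gives the inhibition value.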

[9] = NCI Yeast Anticancer Drug Screen. Data for the wt2 strain (AID 169);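 also: 0% = growth of vehicle-treated yeast cultures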; settings: S. cerevisiae wt2 strain growth inhibition, active compounds read high
Method in brief: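 Steps: yeast strain treated with compound; growth recorded; inhibition calculated relative to cultures given vehicle alone.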

[10] = NCI Yeast Anticancer Drug Screen. Data for the mlh1 strain (AID 171);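 also: 0% = growth of vehicle-treated control cultures of the same strain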; settings: S. cerevisiae mlh1 strain growth inhibition, active compounds read high
Method in brief: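 Yeast screen: mutant strain plus compound, growth scored against vehicle control wells.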

[11] = NCI Yeast Anticancer Drug Screen. Data for the sgs1 strain (AID 173);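 also: 0% = growth of vehicle-only control cultures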; settings: S. cerevisiae sgs1 mutant, active compounds read high
Method in brief: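 Inhibition of yeast growth served as the measure. The mutant strain was treated with each compound, and growth was normalised to cultures receiving vehicle alone.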

[12] = NCI Yeast Anticancer Drug Screen. Data for the mlh1 rad18 strain (AID 175); settings: S. cerevisiae mlh1 rad18 strain growth inhibition, active compounds read high
Method in brief: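 Compound-treated yeast growth, normalised to vehicle controls. Strain bears defined DNA repair mutations.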

[13] = NCI Yeast Anticancer Drug Screen. Data for the rad18 strain (AID 177); settings: S. cerevisiae rad18 mutant growth inhibition, active compounds read high
Method in brief: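 Inhibition values reflect reduced yeast growth compared with vehicle-treated controls, using a strain engineered with a DNA damage repair defect.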

[14] = NCI Yeast Anticancer Drug Screen. Data for the rad52 strain (AID 147);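 also: 0% = growth of vehicle-treated control cultures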; settings: S. cerevisiae rad52 mutant growth inhibition, active compounds read high
Method in brief: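 Genetically altered yeast (DNA damage repair defect) treated with compound; inhibition calculated relative to vehicle.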

[15] = NCI Yeast Anticancer Drug Screen. Data for the mgt1 strain (AID 153); settings: S. cerevisiae mgt1 mutant growth inhibition, active compounds read high
Method in brief: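 Read-out: yeast growth inhibition vs vehicle control. Strain mgt1, drawn from a panel altered in DNA damage repair or cell cycle control.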

[16] = NCI Yeast Anticancer Drug Screen. Data for the CLN2oe strain (AID 163);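 also: 0% = growth of vehicle-only control cultures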; settings: S. cerevisiae CLN2oe strain, active compounds read high
Method in brief: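 Strain altered in cell-cycle control, incubated with compound; growth compared to solvent-treated controls.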

[17] = at 5.0 µM (retest, dose inferred, filed as 0.5)
[18] = at 50.0 µM (retest, dose inferred, filed as 5.0)

Measured: growth inhibition

Cc1cc(O)c(C(C)C)cc1SC#N
active: [1]; at 100.0 µM 99% | [2]; at 100.0 µM 89% | [3]; [17] 91% | [3]; [18] 98% | [3]; at 50.0 µM 89.1% | [3]; at 100.0 µM 98% | [4]; [17] 96% | [4]; [18] 99% | [4]; at 50.0 µM 91.1% | [4]; at 100.0 µM 98% | [5]; at 100.0 µM 99% | [6]; [18] 97% | [6]; at 50.0 µM 91.9% | [7]; [18] 98% | [7]; at 50.0 µM 90.3% | [8]; [17] 72% | [8]; at 11.0 µM 91% | [8]; [18] 98% | [8]; at 50.0 µM 90.5% | [8]; at 100.0 µM 98% | [9]; at 100.0 µM 98% | [10]; at 100.0 µM 98% | [11]; at 100.0 µM 98% | [12]; [17] 81% | [12]; [18] 99% | [12]; at 50.0 µM 89% | [13]; at 100.0 µM 98%
inactive: [1]; at 1.2 µM -15% | [1]; at 3.7 µM 1% | [1]; at 11.0 µM 43% | [1]; at 33.0 µM 36% | [2]; at 1.2 µM -12% | [2]; at 3.7 µM -5% | [2]; at 11.0 µM 1% | [2]; at 33.0 µM 10% | [3]; at 1.2 µM -24% | [3]; at 3.7 µM -15% | [3]; at 11.0 µM 67% | [3]; at 33.0 µM 19% | [4]; at 1.2 µM -26% | [4]; at 3.7 µM -25% | [4]; at 11.0 µM 68% | [4]; at 33.0 µM 24% | [5]; at 1.2 µM -4% | [5]; at 3.7 µM 0% | [5]; at 11.0 µM 55% | [5]; at 33.0 µM 46% | [6]; [17] -5% | [7]; [17] 65% | [8]; at 1.2 µM 3% | [8]; at 3.7 µM 50% | [8]; at 33.0 µM 34% | [9]; at 1.2 µM -11% | [9]; at 3.7 µM -24% | [9]; at 11.0 µM 52% | [9]; at 33.0 µM 36% | [10]; at 1.2 µM -19% | [10]; at 3.7 µM -5% | [10]; at 11.0 µM 58% | [10]; at 33.0 µM 33% | [11]; at 1.2 µM -30% | [11]; at 3.7 µM -24% | [11]; at 11.0 µM 65% | [11]; at 33.0 µM 28% | [13]; at 1.2 µM 12% | [13]; at 3.7 µM 2% | [13]; at 11.0 µM 59% | [13]; at 33.0 µM 40%

O=C(O)c1ccccc1C(=O)OC1CCc2ccccc2C1 (stereo not drawn)
inactive: [14]; at 1.2 µM -3% | [14]; at 3.7 µM -2% | [14]; at 11.0 µM 0% | [14]; at 33.0 µM 18% | [14]; at 100.0 µM 46% | [2]; at 1.2 µM 0% | [2]; at 3.7 µM -4% | [2]; at 11.0 µM -1% | [2]; at 33.0 µM -8% | [2]; at 100.0 µM -12% | [15]; at 1.2 µM -4% | [15]; at 3.7 µM -6% | [15]; at 11.0 µM -10% | [15]; at 33.0 µM -1% | [15]; at 100.0 µM 5% | [3]; at 1.2 µM -1% | [3]; at 3.7 µM 0% | [3]; [17] -12% | [3]; at 11.0 µM 1% | [3]; at 33.0 µM 14% | [3]; [18] 17% | [3]; at 50.0 µM 26.4% | [3]; at 100.0 µM 39% | [4]; at 1.2 µM -6% | [4]; at 3.7 µM -9% | [4]; [17] -20% | [4]; at 11.0 µM -11% | [4]; at 33.0 µM 13% | [4]; [18] 26% | [4]; at 50.0 µM 50.1% | [4]; at 100.0 µM 36% | [6]; [17] 1% | [6]; [18] 45% | [6]; at 50.0 µM 50.4% | [16]; at 1.2 µM -10% | [16]; at 3.7 µM -14% | [16]; at 11.0 µM -11% | [16]; at 33.0 µM 39% | [16]; at 100.0 µM 62% | [7]; [17] -74% | [7]; [18] -12% | [7]; at 50.0 µM 58% | [8]; at 1.2 µM -9% | [8]; at 3.7 µM -10% | [8]; [17] -1% | [8]; at 11.0 µM -9% | [8]; at 33.0 µM 17% | [8]; [18] 33% | [8]; at 50.0 µM 55.8% | [8]; at 100.0 µM 53% | [9]; at 1.2 µM -4% | [9]; at 3.7 µM -6% | [9]; at 11.0 µM -9% | [9]; at 33.0 µM -2% | [9]; at 100.0 µM 25% | [10]; at 1.2 µM -5% | [10]; at 3.7 µM -9% | [10]; at 11.0 µM -6% | [10]; at 33.0 µM 14% | [10]; at 100.0 µM 42% | [11]; at 1.2 µM -4% | [11]; at 3.7 µM -4% | [11]; at 11.0 µM -3% | [11]; at 33.0 µM 14% | [11]; at 100.0 µM 45% | [13]; at 1.2 µM -2% | [13]; at 3.7 µM -1% | [13]; at 11.0 µM -1% | [13]; at 33.0 µM 6% | [13]; at 100.0 µM 31%
